High-throughput results (PubChem)
KB-V1 cytotox: KB-V1 MDR subline cytotoxicity | hit rate 3.4% among 400,000 | KB-V1 MDR cells viability, CellTiter-Glo, 72 h | Potency, µM (series often up to 46.1 µM), usual class: cytotoxic; note: nearly all actives have a fitted effect of over 60% in size
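Potencies derive from concentration-effect curves fitted to normalized luminescence (CellTiter-Glo) of KB-V1 cells treated for 72 h at 37 degrees C in phenol-red-free DMEM containing 10% FBS.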
SW480 rerep: induces DNA re-replication in SW480 colon adenocarcinoma cells; SW480 DNA re-replication, Hoechst DNA content imaging, 48 h; Potency, µM (series often up to 46.1 µM), most hits filed as activators; hit rate 1.8% among 340,000; AID 624297; note: nearly all actives have a fitted effect of over 55% in size
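Image-based read-out: total Hoechst fluorescence of nuclei (405 nm excitation, 500-530 nm emission), with hits raising the fraction of high-intensity nuclei. SW480 colon cells incubated 48 hr with compounds at 37 C.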
HT1080NT lethal: kills 2HG-producing HT-1080-NT fibrosarcoma cells | HT-1080-NT fibrosarcoma viability, CellTiter-Glo ATP luminescence, 48 h | Potency, µM (doses to about 46.1 µM), most hits filed as cytotoxic | hit rate 1.6% among 360,000 | AID 686970;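 note: NT is the 2HG producing partner of a matched IDH1 knockdown line; nearly all actives have a fitted effect of over 55% in size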
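Toxicity toward the 2HG-producing NT line was scored as %Activity, normalised to DMSO and no-cell wells, from CellTiter-Glo luminescence after 48 hours' treatment.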
MCF10A rerep: DNA re-replication induction in MCF 10a cells. Potency, µM (top dose mostly 46.1 µM), hits mostly activators. MCF 10A DNA re-replication, Hoechst nuclear intensity, 48 h. hit rate 2.9% among 350,000. AID 624296; note: nearly all actives have a fitted effect of over 50% in size
HT1080 IDH1KD tx: toxicity to HT-1080 IDH1 knockdown cells (counter line); HT-1080 IDH1 knockdown viability, ATP luminescence, 48 h; hit rate 2% among 360,000; AID 686971; Potency, µM (highest dose often 46.1 µM), usual class: cytotoxic
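IDH1KD HT-1080 cells, 750/well, RPMI + 5% FBS; compound pinned after 2 h settling; 48 h, 37 °C; CellTiter-Glo luminescence; % activity normalised to DMSO and no-cell wells; curves fitted, classed by r2 and efficacy.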
KB-3-1 cytotox: kills parental KB-3-1 adenocarcinoma cells | KB-3-1 viability, CellTiter-Glo ATP luminescence, 72 h | Potency, µM (highest dose often 46.1 µM), usual class: cytotoxic | hit rate 1.4% among 400,000 | AID 1347075; note: nearly all actives have a fitted effect of over 60% in size
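Parental KB-3-1 adenocarcinoma cells in phenol-red-free DMEM with 10% FBS were pin-treated with compounds at several concentrations, incubated 72 h at 37 °C, and viability read by CellTiter-Glo luminescence; concentration-effect curves were fitted after normalization.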
Large screens that a line does not name were inactive; ! = a repeat was not active. In the library only some 8% were active in any assay of this set; here they are far more common. Calls come from the whole dose curve; as a rule, active = well fitted curve in the direction sought with a large enough effect; inconclusive = small, poorly fitted or top-dose-only effect, or another doubt; inactive = no such curve, though single readings can be large; an effect the other way counts as inactive or inconclusive.

COC(=O)c1c(C)oc(C)c1S(=O)(=O)NCc1cccs1	none
O=C(NCC1COc2ccccc2O1)c1cccc(S(=O)(=O)N2CCCCC2)c1 (stereo unspecified)	KB-3-1 cytotox inconclusive
Cc1ccc(C)c(N2CCN(C(=O)c3ccc(CS(=O)(=O)c4ccccc4C)o3)CC2)c1	KB-V1 cytotox inconclusive, SW480 rerep inconclusive, HT1080NT lethal inconclusive, MCF10A rerep inconclusive, HT1080 IDH1KD tx 10µM, KB-3-1 cytotox inconclusive
Cc1ccc(S(=O)(=O)N2CCC(=O)N([C@H](COCc3ccc(Cl)cc3Cl)Cc3ccccc3)CC2)cc1	none (no result: SW480 rerep, MCF10A rerep)
O=C(CN1CCC(NC(=O)c2ccc(F)cc2)CC1)NCc1ccccc1F	KB-V1 cytotox 12µM
O=[N+]([O-])c1cc(C(F)(F)F)cc([N+](=O)[O-])c1NCCNC(=S)Nc1ccc(Cl)c(Cl)c1	HT1080NT lethal 16µM, MCF10A rerep inconclusive, HT1080 IDH1KD tx inconclusive, KB-3-1 cytotox inconclusive
Cc1ccc2c(NCc3ccco3)nc(NC(C)C)nc2c1	KB-V1 cytotox inconclusive, HT1080NT lethal 26µM, HT1080 IDH1KD tx 18µM (no result: SW480 rerep, MCF10A rerep)
Cc1noc2ncnc(N3CCN(c4cccc(Cl)c4)CC3)c12	MCF10A rerep inconclusive, KB-3-1 cytotox inconclusive
Cc1nn(-c2ccccc2)c(C)c1/C=N/NC(=O)CSc1nnc(SCc2ccc(Cl)cc2)s1	KB-V1 cytotox 2.31µM, HT1080 IDH1KD tx inconclusive, KB-3-1 cytotox inconclusive
O=C(CCc1ccccc1)Nc1c(F)c(F)c(F)c(F)c1F	none
O=C(c1ccccc1)c1ccc(Cn2cc(CCCO)nn2)cc1	none
COc1ccc(NC(C)=O)cc1S(=O)(=O)N1CCc2ccccc21	MCF10A rerep inconclusive
c1coc(CNc2nc(NCc3ccco3)c3ccccc3n2)c1	none (no result: SW480 rerep, HT1080NT lethal, MCF10A rerep, HT1080 IDH1KD tx)
O=c1ncccn1C1OC(CO)C(O)C1O (stereo unspecified)	none (no result: SW480 rerep, MCF10A rerep)
COc1ccccc1NC(=O)COc1ccc(/C=N/NC(=O)CSCc2cc(C)cc(C)c2)cc1	HT1080NT lethal inconclusive, MCF10A rerep 18µM, HT1080 IDH1KD tx inconclusive
O=C(N/N=C/c1ccccc1O)C1CC(=O)N(c2ccc(Cl)cc2)C1 (stereo unspecified)	SW480 rerep 5.8µM, HT1080NT lethal inconclusive, MCF10A rerep inconclusive, HT1080 IDH1KD tx 3.3µM, KB-3-1 cytotox inconclusive
OC(CN1CCN(c2ccccn2)CC1)Cn1c2ccc(Cl)cc2c2cc(Cl)ccc21 (stereo unspecified)	KB-V1 cytotox inconclusive, SW480 rerep inconclusive, HT1080NT lethal inconclusive, MCF10A rerep 21µM, HT1080 IDH1KD tx 16µM, KB-3-1 cytotox inconclusive
COc1ccc(C=C2SC(=S)N(CCCN3CCOCC3)C2=O)c(OC)c1	none (no result: SW480 rerep, MCF10A rerep)
COc1ccc(Cl)cc1-c1nc(SCC(=O)NC(C)C)n[nH]1	KB-V1 cytotox inconclusive
COC(=O)Cn1c(=O)c2cccn2c2ccc(F)cc21	none (no result: SW480 rerep, HT1080NT lethal, MCF10A rerep, HT1080 IDH1KD tx)
CCN(C#N)c1nc(NC(C)C)nc(NC(C)(C)C)n1	KB-V1 cytotox inconclusive
Cc1ccc2cc(C3C(C#N)=C(N)Oc4c3ccc3cccnc43)c(=O)[nH]c2c1 (stereo unspecified)	SW480 rerep inconclusive, HT1080NT lethal 11µM, MCF10A rerep inconclusive, HT1080 IDH1KD tx inconclusive
CCCC(=O)O[C@]1(C(=O)CCl)[C@@H](C)C[C@H]2[C@@H]3CCC4=CC(=O)C=C[C@]4(C)[C@@]3(F)C(=O)C[C@@]21C	KB-V1 cytotox 13µM, MCF10A rerep inconclusive
COc1ccc(-c2csc(Cc3nnc(N4CCOCC4)n3-c3ccccc3)n2)cc1OC	HT1080 IDH1KD tx inconclusive
O=C(c1ccco1)N1CCN(c2ncnc3scc(-c4ccc(F)cc4)c23)CC1	HT1080NT lethal inconclusive, MCF10A rerep inconclusive, HT1080 IDH1KD tx inconclusive
COc1cc(C(C(=O)NC(C)(C)C)N(Cc2ccccc2)C(=O)c2cnccn2)cc(OC)c1OC (stereo unspecified)	SW480 rerep inconclusive, MCF10A rerep inconclusive
COc1ccc(NC(=O)c2cccc3ccccc23)cc1	KB-V1 cytotox inconclusive, SW480 rerep inconclusive, MCF10A rerep 20.6µM, HT1080 IDH1KD tx inconclusive, KB-3-1 cytotox inconclusive
CC[C@]12c3[nH]c4ccc(Cl)cc4c3CCN1C(=O)[C@@H](CC(=O)NC/C=C(\C)CCC=C(C)C)C[C@@H]2C(=O)N1CCN(C(=O)c2ccco2)CC1	HT1080NT lethal inconclusive, MCF10A rerep inconclusive, HT1080 IDH1KD tx 15µM
Cc1ccccc1OCCNc1ccc(C(F)(F)F)cc1[N+](=O)[O-]	KB-V1 cytotox inconclusive, KB-3-1 cytotox 16µM
